# Source: PubChem (National Center for Advancing Translational Sciences (NCATS))
# A selection: hits, their analogues and other compounds. The true share with any hit is near 4.6%.
# D1 potentiator – human D1 dopamine receptor positive modulation | HEK293 TREx D1 cells, calcium flux, dopamine EC20 potentiation | potentiation, % at 10 µM | 0.036% of 360,000 active; in the data active = potentiation above about 30%; also: 0% is about no effect
# D1 agonist – human D1 receptor agonism; P21728; HEK293 T-REx D1 cells, calcium flux, agonist mode; activation, % at 2 µM; 1% of 360,000 active; AID 504660; also: 0% is about no effect
#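 Agonism was scored from calcium flux recorded over 180 s (1 read/s) after pintool compound addition, following a 10-cycle baseline. Cells were inducible force-coupled HEK293 TREx D1, plated overnight at 30 C and loaded with no-wash calcium dye.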
# Epigenetic derep – derepresses silenced GFP reporter in murine cells; Potency, µM (top dose mostly 53.9 µM), without a hit: at the top dose GFP activation, usual class: activators; murine LDR cells, GFP reporter derepression, 30 h; AID 1865; 0.2% of 280,000 active; active = well fitted activation curve with a large enough effect; inconclusive = small, poorly fitted or top-dose-only effect; also: potency is read from the fitted curve at half-maximal effect; % of control where 0% means no effect; nearly all actives have a fitted effect of over 60% in size
#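 Derepression of a silenced CMV-GFP reporter in murine LDR cells is scored by enumerating GFP-positive cells with a laser-scanning microplate cytometer after 30 hours of treatment at 37 C.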
# D1 antagonist – human D1 dopamine receptor antagonism; P21728; HEK293 TREx D1 cells, calcium flux, dopamine EC80; stronger effect = lower value; activity change, negative = inhibition, % at 10 µM; 3.2% of 360,000 active; in the data active = activity change below about -30%; also: % is scaled to controls: 0 for no effect and ±100 for the full control effect
#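 Allosteric or orthosteric antagonism assessed as attenuation of the calcium response to EC80 dopamine, added 180 s after compound, in induced HEK293 Trex D1 cells loaded with no-wash calcium dye.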
# TRHR ag – agonists of human TRH receptor. P34981. TRHR cells, calcium flux fluo-8, FDSS agonist mode. activation, % at 2 µM. 0.18% of 360,000 active. AID 493084; also: 0% is about no effect
# Target sequence (P34981 whole entry, looked up): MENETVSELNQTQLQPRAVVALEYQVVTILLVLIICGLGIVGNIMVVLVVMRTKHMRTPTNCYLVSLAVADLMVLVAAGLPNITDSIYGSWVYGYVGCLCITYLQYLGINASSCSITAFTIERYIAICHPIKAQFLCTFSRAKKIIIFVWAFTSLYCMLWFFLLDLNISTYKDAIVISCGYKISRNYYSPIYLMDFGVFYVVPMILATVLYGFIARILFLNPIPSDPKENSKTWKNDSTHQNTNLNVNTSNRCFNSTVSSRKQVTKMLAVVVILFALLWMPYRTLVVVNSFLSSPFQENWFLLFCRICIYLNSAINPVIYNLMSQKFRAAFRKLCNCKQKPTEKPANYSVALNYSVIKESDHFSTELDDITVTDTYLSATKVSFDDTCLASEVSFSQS
#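 In this calcium-flux screen, cells bearing human TRHR are dye-loaded with fluo-8, baselined for 10 cycles, then exposed to library compounds; positive kinetic calcium responses during the agonist phase mark hits, with TRH as control.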
# TRHR enhancer – allosterically enhances the human TRH receptor; P34981; TRHR cells, fluo-8 calcium fluorescence, EC20 TRH enhancement; enhancement, % at 2 µM; 0.66% of 360,000 active; AID 493056; in the data active = enhancement above about 30%; also: 0% is about no effect
#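 TRHR-expressing cells loaded with fluo-8 calcium dye were read kinetically (ex 480/em 530) during compound addition, then stimulated with an EC20 of TRH (10 nM final). Enhancement of the Gq-mediated intracellular calcium response was scored.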
# Active calls of the source: *; ? = inconclusive; . = no result given; ! = not confirmed by another sample; [ ] = another dose, or the depositor's remark. Rule as the data show it, unless noted: active = activation above about 30%; inactive = the rest.
SMILES,D1 potentiator,D1 agonist,Epigenetic derep,D1 antagonist,TRHR ag,TRHR enhancer
CCc1nn(CC(=O)NCCCN2CCN(C)CC2)c(=O)c2cc3occc3n12,0.0,2.3,13.2%,-37.4*!,0.7,4.2
COc1cc(OC)c(NC(=O)Nc2ccccc2OCc2cc(=O)n3cc(C)ccc3n2)cc1Cl,-3.0,-1.5,-2.2%,-8.8,0.3,-7.2
O=c1c(/C=C(\O)c2ccccc2)nc2ccccc2n1-c1ccccc1,3.8,169.4*,?,2.6,46.6*,-2.6
COc1ccc(CCN(C)Cc2cccc3ccccc23)cc1OC,-14.8,0.7,.,-0.3,-0.2,-0.6
Cc1ccc(S(=O)(=O)N2CCN(Cc3ccc4c(c3)OCO4)CC2)cc1,-1.6,-2.0,-0.8%,6.1,-0.6,-8.5
CC(C)OC(=O)CSc1ncnc2c1cnn2Cc1ccccc1,-9.4,4.4,-0.2%,-11.3,-1.4,9.6
COc1ccc(CNCc2cccc(C)c2)cc1,6.5,4.0,.,3.6,0.4,-4.0
CSc1ccccc1C(=O)NC1CCSc2ccccc21 (centres undefined),-3.9,-0.7,.,-41.0*,-1.6,-11.7
CCN1CCN(CCNC(=O)C2CCCN(Cc3nc(-c4cccc(Cl)c4)oc3C)C2)CC1 (centres undefined),-6.2,0.7,1.2%,-39.4*,-0.1,3.0
COc1cc(CNCc2ccccn2)ccc1OCc1c(Cl)cccc1Cl,3.2,40.5*,8.8%,4.9,0.0,6.4
O=C(Nc1cccc(C(=O)O)c1)/C(=C\c1ccc2c(c1)OCO2)NC(=O)c1ccco1,-2.6,0.5,-0.2%,-7.0,0.7,33.4*
COc1ccc(C(C)=O)cc1Cn1cnc2c(cnn2C)c1=O,4.2,2.8,-1.4%,3.7,0.1,0.4
C[C@H]1CN(S(=O)(=O)c2c(F)cccc2F)CCN1S(=O)(=O)c1ccc2c(c1)OCCO2,0.8,2.6,.,-7.9,-1.0,2.9
CN1CCN(C(=O)CCCN2C(=O)/C(=C/c3ccccc3)SC2=S)CC1,-13.6,7.2,.,-29.9,0.6,1.9
O=C(/C=C/c1cn(CC(O)CN2CCCCCC2)c2ccccc12)c1ccc(Br)cc1 (centres undefined),-4.9,45.2*,10.6%,-2.8,7.0,5.1
CCOC(=O)N1CCN(C(=O)CS(=O)(=O)Cc2nc(-c3ccccc3C)oc2C)CC1,-0.3,1.7,0.0%,-8.6,-0.6,-0.6
Cc1ccccc1Cn1nc(C)c(NC(=O)c2cc3n(n2)C(C(F)F)CC(C(F)F)N3)c1C (centres undefined),-2.5,-0.5,-1.1%,-50.9*,-0.1,6.5
COc1cccc(N2CCN(c3ccc(N4C(=O)CCC4=O)cc3[N+](=O)[O-])CC2)c1,-4.2,17.0,-0.3%,-25.0,0.0,-6.1
COc1ccc(CNC(=O)c2cccc(NC(=O)N3CCSc4ncccc43)c2)cc1,-1.9,0.6,3.4%,-17.3,0.4,-0.3
S=c1sc2ccccc2n1CCc1ccncc1,-7.7,6.0,.,-39.2*,-0.5,-2.9
Cc1ccc(N2CC(NC(=O)CCc3ccccc3)CC2=O)cc1C (centres undefined),-1.5,-2.5,1.1%,.,-0.2,5.0
O=C(/C=C/c1cccc(O)c1)c1cccnc1,0.1,0.6,?,10.3,1.0,5.4
CCOc1ccc(NC(=O)Cn2cc(C(=O)c3ccc(C)c(C)c3)c(=O)c3cc4c(cc32)OCCO4)cc1,-0.8,-0.3,1.9%,2.3,1.2,0.1
CCOC(=O)CCN1C(=O)[C@H]2[C@H]3[C@H](O)[C@H](O)C/C(=N/OCc4ccccc4)[C@H]3CC[C@@H]2C1=O,.,.,0.0%[10.1 µM],.,.,.
CC(=O)N1c2ccccc2C(=O)C1N1CCN(c2ccc(F)cc2)CC1 (centres undefined),-6.0,1.7,-3.8%,-45.7*,0.0,0.3
COc1ccc(OC(=O)c2cn(-c3cccc(OC)c3)c(=O)c3ccccc23)cc1,-4.1,2.1,1.4%,13.2,1.3,3.4
CSc1ccccc1C(=O)NCCOc1cccc(C)c1,-4.0,3.1,-3.1%,-50.1*,-0.4,-5.6
CCCCOC(OCCCC)[C@H](O)CSc1ccc2ccccc2c1,.,.,0.0%[10.1 µM],.,.,.
